SW480 rerep: inducers of DNA re-replication in SW480 colon cancer cells. SW480 DNA re-replication, Hoechst DNA content imaging, 48 h. Potency, µM (top dose mostly 46.1 µM), inactives show at the top dose re-replication activation, usual class: activators. actives 1.8% (n = 340,000). AID 624297; further: potency means the concentration at half of the fitted maximal effect; % of control where 0% means no effect; nearly all actives have a fitted effect of over 55% in size
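Treated cells incubate 48 hr (37 C, 5% CO2), are stained 40 min with Hoechst, and nuclear fluorescence is enumerated; a rise in nuclei with high DNA signal marks re-replication.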
IL1B secr inh: blocks inflammasome-driven IL-1 beta release; activity change, % at 57.5 µM; actives 4.7% (n = 360,000); AID 743279; THP-1 LPS/ATP IL-1B secretion, AlphaLISA, 16 h; stronger effect = lower value; in the data active means activity change below about -50%; inconclusive means mostly about -30% to -49%; further: on the % scale 0 is the no-effect control and ±100 the full control effect
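THP-1 cells pretreated 1 hr with compounds (up to 57.5 uM final), then stimulated with LPS (250 ng/mL final) plus ATP (1.25 mM final); secreted IL-1B measured by AlphaLISA after 16 hr, decreased signal indicating inhibition.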
BCR signal inh: inhibitors of chronic active B-cell receptor signaling | ABC-DLBCL IkBa-CBG/CBR reporter, luminescence ratio, 4 h | actives 0.05% (n = 340,000) | Potency, µM (titrated, usually from 46.1 µM), for the others: top-dose activity change, negative = inhibition, hits mostly inhibitors; active means well fitted inhibition curve with a large enough effect in the signal ratio, with a control signal flat, not every such curve was filed as active; inconclusive means small, poorly fitted or top-dose-only effect, or effect the other way, or a change in a side signal; the % refers to the signal ratio;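 further: potency means the concentration at half of the fitted maximal effect; plate controls were basal doxycycline-induced cells for no effect and cells given 10 µM MG132 for full effect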
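TMD8 ABC-DLBCL cells carrying doxycycline-inducible green luciferase fused to IkappaBalpha plus unfused red luciferase were exposed to compounds (up to 46 uM) for 4 hrs at 37C. Activity came from the overlap-corrected green/red luminescence ratio.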
MCF10A rereplic: induces DNA re-replication in MCF 10a normal breast cells; MCF 10A DNA re-replication, Hoechst nuclear intensity, 48 h; Potency, µM (doses to about 46.1 µM), for the others: at the highest dose activity, positive = re-replication, most hits filed as activators; actives 2.9% (n = 350,000); AID 624296; further: potency means the concentration at half of the fitted maximal effect; % of control where 0% means no effect; nearly all actives have a fitted effect of over 50% in size
DT40 TDP1 no CPT: qHTS for Inhibitors of human tyrosyl-DNA phosphodiesterase 1 (TDP1): qHTS in cells in absence of CPT. DT40 Tdp1-/- hTDP1 cells, no CPT, ATP luminescence, 48 h. Potency, µM (titrated, usually from 46.2 µM), inactives show at the highest dose activity change, negative = growth inhibition, most hits filed as inhibitors. actives 15% (n = 420,000); further: potency means the concentration at half of the fitted maximal effect; on the % scale 0 is the no-effect control and ±100 the full control effect; nearly all actives have a fitted effect of over 55% in size
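Camptothecin absent (DMSO only). Human TDP1-complemented DT40 knockout cells, 400 cells/well, 37 °C for minimum 48 hr; ATP measured via CellTiter-Glo, 30 min dark incubation, luminescence.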
TDP1 cell CPT: DT40-hTDP1 cell growth loss with CPT; actives 12% (n = 420,000); chicken DT40 Tdp1-/-;hTDP1 cells + 20 nM CPT, ATP luminescence, 48 h; Potency, µM (titrated, usually from 46.2 µM), for the others: at the top dose activity change, negative = growth inhibition, usual class: inhibitors; further: potency means the concentration at half of the fitted maximal effect; on the % scale 0 is the no-effect control and ±100 the full control effect; nearly all actives have a fitted effect of over 55% in size
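Chicken DT40 Tdp1-/- cells complemented with human TDP1, 400 cells/well, exposed to compounds plus 20 nM camptothecin for at least 48 h at 37 C; viability read as ATP content by CellTiter-Glo luminescence.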
Numbers without * were called inactive. Most compounds without a hit are left out; they make up all but 19% or so of the library. Unless noted, the call rests on the fitted dose curve; in most records, active means well fitted curve in the direction sought with a large enough effect; inconclusive means small, poorly fitted or top-dose-only effect, or another doubt; inactive means no such curve, though single readings can be large; an effect the other way counts as inactive or inconclusive.

Results for Cc1cccc(NC(=O)CCN2CCN(c3ccccc3F)CC2)c1 ?
DT40 TDP1 no CPT: inconclusive; TDP1 cell CPT: -28.6%

What do the screens show for `Oc1ccc(Cc2ccccc2)c2cccnc12`?
SW480 rerep: inconclusive; IL1B secr inh: 89.4; MCF10A rereplic: inconclusive; DT40 TDP1 no CPT: 2.06µM*; TDP1 cell CPT: 4.61µM*

How did O=[N+]([O-])c1cc(-c2nc(-c3ccccc3)no2)ccc1NCc1cccnc1 do in these assays?
DT40 TDP1 no CPT: 5.8µM*; TDP1 cell CPT: 11.6µM*

Results for CC(=O)NC12CC3CC(C1)CC(C(=O)N1CCN(c4ncccn4)CC1)(C3)C2 ?
SW480 rerep: 1.6%; IL1B secr inh: -7.9; MCF10A rereplic: 4.6%; DT40 TDP1 no CPT: -19.2%; TDP1 cell CPT: 11.7%

What do the screens show for `COc1c(Br)cc(Br)cc1/C=N/NC(=O)c1cccnc1`?
SW480 rerep: 4.4%; IL1B secr inh: 43.9; BCR signal inh: inconclusive; MCF10A rereplic: inconclusive; DT40 TDP1 no CPT: inconclusive; TDP1 cell CPT: 18.4µM*

Results for Cc1onc(-c2ccccc2)c1C(=O)N/N=C/c1ccc(Br)cc1 ?
SW480 rerep: 3.2%; IL1B secr inh: inconclusive; BCR signal inh: 0.0%; MCF10A rereplic: -3.9%; DT40 TDP1 no CPT: -8.5%; TDP1 cell CPT: inconclusive

What do the screens show for `CCOC(=O)C1CCN(C(=O)CSc2n[nH]c(-c3ccc(F)cc3)n2)CC1`?
DT40 TDP1 no CPT: -16.4%; TDP1 cell CPT: -23.5%

Results for Cc1ccc(Cl)cc1N(CC(=O)NC(C)c1ccccc1)S(C)(=O)=O (centres undefined) ?
SW480 rerep: 3.0%; IL1B secr inh: -12.0; BCR signal inh: 0.0%; MCF10A rereplic: 11.4%; DT40 TDP1 no CPT: -13.2%; TDP1 cell CPT: -5.9%

What do the screens show for `COc1cccc(/C=N/NC(=O)c2c(-c3ccccc3)noc2C)c1OC`?
SW480 rerep: -8.6%; IL1B secr inh: 7.7; MCF10A rereplic: 11.0%; DT40 TDP1 no CPT: -2.9%; TDP1 cell CPT: -10.1%

Results for Cn1nc(C(=O)N2CCN(c3ccccc3)CC2)c2c1-c1ccccc1S(=O)(=O)C2 ?
SW480 rerep: -7.8%; IL1B secr inh: inconclusive; BCR signal inh: -3.4%; MCF10A rereplic: 11.8%; DT40 TDP1 no CPT: inconclusive; TDP1 cell CPT: inconclusive

What do the screens show for `COc1cccc(NC(=O)CSc2nc3ccccc3c(=O)n2C)c1`?
SW480 rerep: 0.7%; IL1B secr inh: -15.0; BCR signal inh: inconclusive; MCF10A rereplic: -1.0%; DT40 TDP1 no CPT: 23.1µM*; TDP1 cell CPT: 16.4µM*

How did O=C(O)c1ccc(Cl)c(NC(=S)NC(=O)c2cccc(COc3ccccc3)c2)c1 do in these assays?
SW480 rerep: 1.9%; IL1B secr inh: 19.0; BCR signal inh: -10.9%; MCF10A rereplic: 8.2µM*; DT40 TDP1 no CPT: -21.8%; TDP1 cell CPT: 6.4%

Results for N#Cc1c(-n2ncnc2-c2cccc(Cl)c2)sc2c1CCCCC2 ?
DT40 TDP1 no CPT: -10.8%; TDP1 cell CPT: -14.7%

What do the screens show for `COc1ccc(-c2cc(C(=O)N(C)CC(=O)Nc3ccccc3C(F)(F)F)c3ccccc3n2)cc1OC`?
SW480 rerep: 2.8%; IL1B secr inh: -15.9; MCF10A rereplic: inconclusive; DT40 TDP1 no CPT: 4.11µM*; TDP1 cell CPT: 20.6µM*

Results for O=C1CCC(C(=O)N2CCSCC2)CN1Cc1cccc(C(F)(F)F)c1 (centres undefined) ?
SW480 rerep: -28.5%; IL1B secr inh: inactive; BCR signal inh: -0.5%; MCF10A rereplic: 4.7%; DT40 TDP1 no CPT: 0.7%; TDP1 cell CPT: -6.2%

From PubChem
